The values below come from ChEMBL document CHEMBL1156829.

Molecules are shown by their SMILES. Values joined by “and” are separate entries in the source; they are usually repeats but may differ in a detail not shown here. Equal entries are not always repeated. Over roughly 5,400 compounds, “IFI” has its median near 2; the highest 2% begin near 22. Only a selection was taken, and the highest values are over-represented in it overall.

The test in a line: NOVARTIS: Inhibition Frequency Index (IFI) - the number of HTS assays where a compound showed > 50% inhibition/induction, expressed as a percentage of the number of assays in which the compound was tested. The class given is functional.
For the compound `Cc1occc1C(=O)NN=C/C(Cl)=C/c1ccccc1`, the IFI came out at 7.69%.

In turn, `CC(=O)N(Cc1ccc(F)cc1)C1=C(NCCc2ccccc2)C(=O)c2ccccc2C1=O` showed an IFI of 8.33%.

Compound `CCCC1=[N+](CC(=O)c2ccc(C)cc2)CCn2c(C)ccc21` displayed an IFI of 5.75%.

`C=CCSc1nc2sc3c(c2c(=O)n1-c1ccccc1)CCN(C)C3` gave an IFI of 7.55%.

In turn, `CCC(c1nc2ccccc2c(=O)n1CC)N1CCN(C(=O)Nc2ccccc2C(F)(F)F)CC1` (stereo unspecified) displayed an IFI of 2.08%.

Take `O=C1N(c2ccccc2)C[C@@H]2C[C@@H](c3ccc4nonc4c3)N3CCC[C@@]123`: the IFI worked out at 7.69%.

Regarding `O=C(Nc1ccc(C2=NCCN2)cc1)c1ccc(-c2ccc(C(=O)Nc3ccc(C4=NCCN4)cc3)cc2)cc1`, the IFI worked out at 4.4%.

For `Cc1ccn2c(NC(C)(C)CC(C)(C)C)c(-c3ccccc3OC(=O)c3ccc(C)c([N+](=O)[O-])c3)nc2c1`, the IFI amounted to 3.74%.

Compound `CCOc1ccc(S(=O)(=O)N=C2C=C(Nc3ccc(O)cc3)C(=O)c3ccccc32)cc1` had an IFI of 15.4%.

With `C=CC[n+]1c(C=C2C=CN(C)C=C2)sc2ccccc21`, the IFI was determined as 15.4%.

`CC[C@@H](C(=O)[C@@H](C)C(O)[C@H](C)CCc1ccc(C)c(O)c1C(=O)O)C1O[C@](CC)(C2CC[C@](O)(CC)[C@H](C)O2)C[C@@H]1C` (stereo partly specified) returned an IFI of 9.84%.

As to `N#CC(c1ccc(C(F)(F)F)cc1)c1ccc2c(C(F)(F)F)cc(C(F)(F)F)nc2n1` (stereo unspecified), the IFI is 26.3%.

`CCOC(=O)c1c(N=Cc2cccc(OC)c2O)sc2c1CCN(C)C2` returned an IFI of 0%.

In turn, `CCN1/C(=C/c2sc3ccc(I)cc3[n+]2CC)C=Cc2ccccc21` yielded an IFI of 15.4%.

Regarding `O=C(c1ccc2nc(N3CCCCC3)sc2c1)N1CCN(Cc2ccc3c(c2)OCO3)CC1`, the IFI was 2.86%.

In turn, `CCC(c1nc2ccccc2c(=O)n1CCOC)N1CCNCC1` (stereo unspecified) yielded an IFI of 3.31%.

On to `CCN1C(=Cc2sc3cc(NC(C)=O)ccc3[n+]2CC)C=Cc2cc(C)ccc21`, for which the IFI worked out at 7.69%.

In turn, `CC[n+]1c(C=C2Sc3ccccc3N2CCO)sc2ccccc21` displayed an IFI of 4.69%.

In turn, `CC(=O)c1ccc2c3c(onc13)-c1ccccc1C2=O` came in with an IFI of 0%.

`Cc1nc2ccc(Cl)cc2c(O)c1I` registered an IFI of 0.752%.

`Clc1ccc(C[n+]2cc(-c3ccccc3)n3c2CCC3)cc1Cl` yielded an IFI of 3.77%.

In turn, `O=C1Cc2c([nH]c3ccc(OCc4ccccc4)cc23)C2CC=CCC12` (stereo unspecified) displayed an IFI of 0%.

Compound `CC(=O)N(C1=C(N2CCOCC2)C(=O)c2ccccc2C1=O)c1ccc(I)cc1` registered an IFI of 18.7%.

On to `NS(=O)(=O)c1ccc(CCNC(=O)/C=C/c2ccc3c(c2)OCO3)cc1`, for which the IFI came out at 0%.

In the case of `CCN1/C(=C/C2=CC(=C/c3sc4ccccc4[n+]3CC)/CC(C)(C)C2)C=Cc2ccccc21`, the IFI is 9.43%.

For `Cc1cc(/C=C2/SC(=S)N(CC(=O)O)C2=O)c(C)n1-c1ccccc1`, the IFI was determined as 0%.

Consider `Cc1nc([P+](c2ccccc2)(c2ccccc2)c2ccccc2)c(SCc2ccccc2)o1`, for which the IFI stood at 21.6%.

Compound `COc1cccc(C(=O)Oc2ccccc2-c2nc3cc(C)ccn3c2NC(C)(C)CC(C)(C)C)c1` displayed an IFI of 3.74%.

In the case of `O=C(Cc1ccccc1)Nc1ccc(C(=O)Nc2ccc(-c3nc4ccc(NC(=O)c5ccc(NC(=O)Cc6ccccc6)cc5)c(Cl)c4[nH]3)cc2)cc1`, the IFI was 7.58%.

As to `CCCc1c(C)nc2ccc(Br)cc2c1O`, the IFI amounted to 3.03%.

Compound `COc1ccc(-c2n(C)c3ccccc3[n+]2CC(=O)OC2CC(C)CCC2C(C)C)cc1` (stereo unspecified) returned an IFI of 22.7%.

For `c1ccc(CSc2scnc2[P+](c2ccccc2)(c2ccccc2)c2ccccc2)cc1`, the IFI is 27.8%.

The compound `CC(C)CN1C(=O)c2ccccc2C(C(=O)Nc2ccc(C(C)C)cc2)C1c1cccs1` (stereo unspecified) came in with an IFI of 6.06%.

`CC(=O)N(C1=C(N2CCCC2)C(=O)c2ccccc2C1=O)c1ccc(F)cc1` registered an IFI of 8.11%.

For `O=C1C(N2CCCCC2)=C(N2CCCCC2)C(=O)c2ccccc21`, the IFI is 0%.

With `CCc1cccc2c(C#N)cn(CC(=O)Nc3ccc(OC)cc3)c12`, the IFI is 7.69%.

For the compound `CCOc1cccc2oc(=O)c(C(=O)Nc3cc(C(C)(C)C)on3)cc12`, the IFI was found to be 0%.

For the compound `Cc1ccc(S(=O)(=O)Oc2ccc(C=NN=C(N)N)cc2)cc1`, the IFI amounted to 0%.

Take `O=C1C(Nc2ccc(O)cc2)=CC(=NS(=O)(=O)c2cccs2)c2ccccc21`: the IFI was 23.1%.

Take `c1ccc(CSc2nnc3c(n2)[nH]c2ccccc23)cc1`: the IFI was 0% and 3.82%.

`NCCC(=O)N1CC(c2ccccc2)c2ccccc2C1CN1CCCCC1` (stereo unspecified) had an IFI of 4.22%.

For the compound `CCCOC(=O)C1=C(C)NC2=C(C(=O)CC(c3ccc(Cl)cc3)C2)C1c1ccc(Br)cc1` (stereo unspecified), the IFI turned out to be 3.57%.

`CCOc1ccc(NC(=O)C2c3ccccc3C(=O)N(CC(C)C)C2c2cccs2)cc1` (stereo unspecified) returned an IFI of 6.25%.

In the case of `Oc1ccc(-c2ccnc3cc(Cl)ccc23)cc1CNCC1(O)CCCCC1`, the IFI was 2.59%.

Compound `CC[n+]1c(/C=C2\C=Cc3cc(C)ccc3N2C)ccc2cc(C)ccc21` displayed an IFI of 15.4%.

Consider `COc1ccc(Nc2nc(NN=Cc3cccc([N+](=O)[O-])c3OC)nc(Nc3ccc([N+](=O)[O-])cc3)n2)cc1`, for which the IFI was 6.49%.

Compound `CC[C@@H](C(=O)[C@@H](C)[C@@H](O)[C@H](C)CCc1ccc(C)c(O)c1C(=O)O)[C@H]1O[C@](CC)([C@H]2CC[C@](O)(CC)[C@@H](C)O2)C[C@@H]1C` displayed an IFI of 26.9%.

For the compound `CCOc1ccc(C(=O)C(CCC(C[N+]2(C)CCCCCC2)C(=O)c2ccc(OCC)cc2)C[N+]2(C)CCCCCC2)cc1` (stereo unspecified), the IFI was found to be 0%.

In turn, `CC(=O)NCCc1ccc(O)cc1` came in with an IFI of 1.48%.

`O=C1c2ccccc2C(=O)c2c1ccc1nonc21`: the IFI came to 30.8%.

With `CC(=O)N(C1=C(N(C)C)C(=O)c2ccccc2C1=O)c1ccc(Cl)c(Cl)c1`, the IFI is 7.69%.

Compound `COc1ccc(NC(=O)C2c3ccccc3C(=O)N(C3CCCC3)C2c2cccs2)cc1Cl` (stereo unspecified) showed an IFI of 6.25%.

Consider `Nc1ccc(-c2cc(N)n(-c3ccc(Oc4ccccc4)c(S(=O)(=O)O)c3)n2)cc1`, for which the IFI worked out at 1.83%.

As for `O=C(Nc1ccc2oc(-c3cccc4ccccc34)nc2c1)c1ccc([N+](=O)[O-])o1`, the IFI is 7.14%.

As for `OC(Cn1nnc2ccccc21)Cn1c2ccc(Br)cc2c2cc(Br)ccc21` (stereo unspecified), the IFI was found to be 2.01%.

Turning to `CCOC(=O)C1CCN(C(=O)c2cc(C(C)(C)C)nn2Cc2ccc(Cl)cc2Cl)CC1`, the IFI came to 1.63%.

With `CCOC(=O)c1ccc2c(c1)[n+](CC)c(/C=C/N(C)c1ccccc1)n2CC`, the IFI amounted to 7.41%.

In the case of `COc1ccc(S(=O)(=O)N=C2C=C(Nc3ccc(O)cc3)C(=O)c3ccccc32)cc1`, the IFI turned out to be 23.1%.

As to `COc1ccc(OC)c(C2CC(=O)C3=C(C2)NC(=O)CC3c2ccc([N+](=O)[O-])cc2)c1` (stereo unspecified), the IFI amounted to 0%.

Consider `Cc1c(-c2ccccc2)c2ccccc2n1CCc1ccc(C)[n+](C)c1`, for which the IFI was found to be 1.22%.

Consider `S=C(NN=Cc1ccccn1)NC1CC2CC1C1C=CCC21` (stereo unspecified), for which the IFI amounted to 32.5%.

`OC1(c2ccc3ccccc3c2)c2c(c3ccccc3c3ccccc23)C2=NCCN21` (stereo unspecified) had an IFI of 3.25%.

Compound `OCCCNc1cc(-c2ccccn2)nc(-c2ccccn2)n1` had an IFI of 15.4%.

The compound `COC(=O)C1=CNC=C(C(=O)OC)C1c1cc(OC)c(OC)c(OC)c1` gave an IFI of 2.38%.

As for `Oc1ccc(C=NN=C(Nc2ccccn2)c2ccccn2)c(O)c1`, the IFI amounted to 23.1%.

In the case of `CCn1c(/C=C/N(C)c2ccccc2)[n+](CC)c2cc(Cl)ccc21`, the IFI was determined as 6.25%.

The compound `Cc1cccc(C)c1NC(=O)N1CCN(C(=O)c2nc(-c3ccccc3)nc(C)c2C(=O)OC(C)C)CC1C` (stereo unspecified) returned an IFI of 2.8%.

In the case of `CCN1/C(=C/c2sc3ccc(Br)cc3[n+]2CC)C=Cc2ccccc21`, the IFI amounted to 15.4%.

In turn, `O=c1cc[nH]c2cc(N3CCCCCC3)c(F)cc12` yielded an IFI of 0%.

In turn, `COc1ccc(S(=O)(=O)N=C2C=C(Nc3ccccc3OC)C(=O)c3ccccc32)cc1` displayed an IFI of 23.1%.

Compound `CCC(=O)CC(O)C[C@@H](C)C[C@H](NC(=O)[C@@H]1C[C@H](C)CN1C(=O)/C=C/[C@@H](C)CC)C(=O)N[C@H](C(=O)NC(C)(C)C(=O)N[C@@H](CC(C)C)C(=O)N[C@@H](CC(C)C)C(=O)NC(C)(C)C(=O)NC(C)(C)C(=O)NCCC(=O)N[C@@H](C)CN(C)C)[C@H](O)C(C)C` (stereo partly specified) displayed an IFI of 12.1%.

For the compound `CCN1/C(=C/c2sc3ccc(-c4ccccc4)cc3[n+]2CCO)C=Cc2cc(OC)ccc21`, the IFI turned out to be 7.14%.

Take `CCCN(CCC)[P+](CCC)(c1ccc([P+](CCC)(N(CCC)CCC)N(CCC)CCC)cc1)N(CCC)CCC`: the IFI stood at 3.7%.

In turn, `C=CCN1C=CC(=Cc2sc3ccccc3[n+]2C)c2ccccc21` had an IFI of 17.6%.

The compound `CC1CCC(C(C)C)C(OC(=O)Cn2c(-c3ccccc3)[n+](C)c3ccccc32)C1` (stereo unspecified) gave an IFI of 13.1%.

`COc1ccc(C(=O)C[N+]2=C(C)c3ccc(C)n3CC2)cc1` registered an IFI of 0%.

`Cc1ccnc(Nc2nc(-c3ccccn3)cs2)c1` came in with an IFI of 24.6%.

Compound `Cn1c2ccccc2c2nnc(NN=Cc3ccccn3)nc21` had an IFI of 15.4%.

The compound `CCN1/C(=C/c2sc3ccccc3[n+]2CC)C=Cc2cc(NC(C)=O)ccc21` returned an IFI of 7.69%.

In turn, `CC(=O)Nc1ccc(NC2=CC(=NS(=O)(=O)c3ccccc3)c3ccccc3C2=O)cc1` came in with an IFI of 7.69%.

In turn, `CC1(C)C(=O)C2(CCCCC2)C(=O)OC1/C=C/c1ccccc1` (stereo unspecified) returned an IFI of 1.49%.

The compound `CC(C)(C)NC(=O)C(c1cccs1)N(CCCN1CCOCC1)C(=O)c1ccc(-c2ccccc2)[nH]1` (stereo unspecified) displayed an IFI of 3.26%.

`CNC1=C(N(Cc2ccc(Cl)c(Cl)c2)C(C)=O)C(=O)c2ccccc2C1=O` registered an IFI of 14.3%.

Compound `CC(=O)N(C1=C(N2CCOCC2)C(=O)c2ccccc2C1=O)c1cccc(Cl)c1` showed an IFI of 0%.

Regarding `COc1ccccc1CN1CCc2nc(-c3cnccn3)sc2C1`, the IFI was 9.86%.

For `CCCN1/C(=C/c2sc3ccccc3[n+]2CC)C=Cc2ccccc21`, the IFI is 23.1%.

For `Nc1nc(Nc2cccc(Cl)c2)n[nH]1`, the IFI is 1.07%.

With `COc1ccc(-c2c[n+](CC(=O)O[C@H]3C[C@H](C)CC[C@@H]3C(C)C)c3n2CCCCC3)cc1`, the IFI is 21.9%.

In turn, `CC[n+]1c(/C=C/N(C)c2ccccc2)n(-c2ccccc2)c2ccc(-c3nc4ccccc4s3)cc21` showed an IFI of 29.2%.

The compound `CC(=O)N(Cc1ccc(F)cc1)C1=C(NCc2ccccc2)C(=O)c2ccccc2C1=O` came in with an IFI of 23.1%.

`COc1ccc(-c2ccc(C=NNC(=O)CNC(=O)c3ccc4c(c3)OCO4)o2)cc1Cl`: the IFI was found to be 0%.
